Compound activity: PubChem BioAssay, National Center for Advancing Translational Sciences (NCATS)
The entries come from a sample that favours hits as a whole.
Pf Dd2 inh – inhibitors of Plasmodium falciparum Dd2 growth; P. falciparum Dd2 growth, SYBR Green, 72 h; Potency, µM (titrated, usually from 28.9 µM), most hits filed as inhibitors; hit rate 4.3% among 120,000; active = well fitted inhibition curve with a large enough effect; note: nearly all actives have a fitted effect of over 65% in size
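Infected erythrocytes (Dd2, 0.3% parasitemia, 2.5% hematocrit final) are added to compound in RPMI-1640/Albumax II medium, grown 72 h at 37C in low oxygen, then lysed with saponin/Triton-X containing SYBR Green and read by fluorescence.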
Large screens that a line does not name were inactive.

CCc1nc(-c2c3n(c(=O)n(CC(=O)Nc4cc(C)cc(C)c4)c2=O)CCCC3)no1	none
CCOC(=O)CSc1nc2ccc(NC(=O)c3ccc(Cl)cc3)cc2s1	none
O=C(Nc1ccc2c(c1)OCO2)C1CCc2sc(C(=O)N3CCCC3)cc2C1 (stereo not given)	none
O=C(NCCc1ccccn1)c1cccnc1OC1CCNCC1	none
CCn1c(=O)n(CC)c2cc(N3CCCCC3)c(NC(=O)Nc3ccccc3Cl)cc21	Pf Dd2 inh 10µM
COc1ccc(-n2c(-c3ccco3)nc3c(cnn3-c3ccc(Cl)cc3)c2=O)cc1	Pf Dd2 inh 10µM
CN1C[C@@H](NC(=O)c2cccnc2)C[C@H]1c1nc(-c2cccnc2)no1	none
CCS(=O)(=O)NCC1(COc2cccc(C)n2)C[C@@H](O)[C@@H](O)C1 (stereo not given in full)	none
CCOc1cc(=O)n2c(c1C(=O)N1CCN(c3cccc(Cl)c3)CC1)CCCC2	none
O=C(c1ccc(C2CCCNC2)cc1)N1CCCN(c2ncccn2)CC1 (stereo not given)	none
COc1cccc(CN2CCCC(Cc3ncc(C)n3Cc3ccccc3)C2)c1 (stereo not given)	none
COc1cc(CCC(=O)N(C)C2CCc3nn(CC4CC4)c(=O)n3CC2)on1 (stereo not given)	none
C1CC(C2CCN(C3CCOCC3)CC2)CN1 (stereo not given)	none
COc1ccccc1-c1ccnc(-c2nnc(C)n2CCN2CCOCC2)c1	none
COc1ccc(C(=O)NC2CCN(C(=O)N3CC4CC(C3)[C@H]3CCCC(=O)N3C4)CC2)cc1 (stereo not given in full)	none
CCOc1ccc2c(n1)CCN(C(=O)C1(c3ccccc3)CC1)C2	Pf Dd2 inh 10µM
Cn1cc(CN(C(=O)Nc2ccccc2)C2CCCCC2)c2ccccc21	Pf Dd2 inh 3.2µM
CS(=O)(=O)N1CCC(N2C(=O)C3(CCCCC3)C2c2ccncc2)CC1 (stereo not given)	none
COCC[C@]1(O)CCN(C(=O)c2csc(CN(C)C)n2)C[C@H]1C	none
O=C1NC2(CCN(C(=O)CCc3cccnc3)CC2)CC1c1ccccc1 (stereo not given)	none
c1ccc(OCc2noc(-c3ccc(NC4CCSC4)nc3)n2)cc1 (stereo not given)	Pf Dd2 inh 10µM
COc1ccccc1-c1cc(C(=O)NCCc2ccc(Cl)cc2)c2cnn(C)c2n1	none
O=C(NCc1cccnc1)c1nc(-c2ccccc2)c2ccccn12	Pf Dd2 inh 10µM
CC(C)Oc1ccc2c(NC(=O)c3ccc(=O)n(C)n3)nn(CC(F)(F)F)c2c1	none
CS(=O)(=O)N1C[C@@H](COc2cccnc2)[C@H](c2ccccn2)C1	none
COC[C@@H]1CN(Cc2ccc(C#N)cc2)C[C@H]1C(=O)NC1CC1	none
CCOC(=O)CCNC(=O)N1CCC(C(=O)N2CCCCCCNC(=O)CC2)CC1	none
CCOc1ccccc1NC(=O)c1c(NC(=O)c2ccccc2)sc2c1CCCC2	none
COC1CCC(C(=O)NCC2COc3ncncc3C(=O)N2Cc2ccccc2)CC1 (stereo not given)	none
Cc1cc(C)c2[nH]c(C(=O)NCc3nc(-c4ccccn4)no3)c(C)c2c1	none
O=C(NCc1cccs1)c1nc(-c2ccc(F)cc2)c2cnccn12	Pf Dd2 inh 4µM
O=C(c1ccc(C(F)(F)F)cc1)N1CCC2(CC1)CN[S+](=O)([O-])c1ccccc1N2	none
Cc1ccc2nc(-c3cc(NC(=O)c4ccc5c(c4)OCCO5)ccc3Cl)oc2c1	none
c1ccc(-c2cc3c(cn2)CN(Cc2c[nH]c4ccccc24)CCN3)cc1	Pf Dd2 inh 7.9µM
COCCNC(=O)Cc1csc2nc(C)c(-c3cc(C)n(-c4ccccc4F)n3)c(=O)n12	none
Cc1ccc(C)c(N2CCN(C(=O)CCS(=O)(=O)c3cc(Br)cc4c3N(C(=O)C3CC3)CC4)CC2)c1	Pf Dd2 inh 11.2µM
O=C(N[C@@H]1CCN(C(=O)Cc2noc3ccccc23)C[C@H]1O)c1cccnc1	none
O=C(NC1CC1)c1ccc2nnc(-c3ccc(C(F)(F)F)cc3)n2c1	none
CC(C)Cc1noc(CN(C)C(=O)c2cc(C(C)C)n3ncnc3n2)n1	none
CNC(=O)[C@@H]1CN(C(=O)c2nn(C)c3ccccc23)C[C@H]1COC	none
CN1C(=O)CS(=O)C12CCNCC2 (stereo not given)	none
CCCOc1ccc(/C=C/C(=O)Nc2sc3c(c2C(=O)OCC)CCC(C)C3)cc1OC (stereo not given)	none
COc1ccccc1NC(=O)Cn1c(=O)n(-c2ccc(F)cc2)c(=O)c2c1cc(C)n2C	none
c1cc2c(cc1N1CCC(N[C@H]3C[C@@H]4OCC[C@H]34)CC1)CCC2	none
Cc1cn2nc(C(=O)Nc3ccc(C(=O)N4CCCC4)cc3)cc2c(=O)[nH]1	none
CN(C)c1ccc(CN2CCC[C@H]2c2nc(-c3ccnc(N4CCC(C(N)=O)CC4)c3)no2)cc1	none
CCOCC(=O)N1CCCCCCNC(=O)[C@@H]2C[C@@H](c3nc(-c4cccnc4)no3)C[C@@H]21	none
CCc1ccc(NC(=O)C2CCCN2S(=O)(=O)c2cccc3nsnc23)cc1 (stereo not given)	none
Cc1nc(SCC(=O)Nc2ccc(C)c(Cl)c2)cc(-c2ccccc2)n1	none
Cc1noc(C)c1-c1cc(-c2ccccc2F)cn2cncc12	Pf Dd2 inh 7.1µM
